Test results as given in PubChem BioAssay AID1961 (Sanford-Burnham Center for Chemical Genomics, 2009).
Out of some 290,000 compounds screened, about 140 (0.048%) were called active.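 How the source made its calls: active means activation above 40% with more than 50 cells counted in the well; inconclusive means wells holding fewer than 50 cells, flagged as toxic or sparse; inactive means the rest.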 The list comes from a sample in which actives are over-represented; it also holds similar structures and randomly drawn compounds.

Assays:
[1] = GPR55 agonists via beta-arrestin recruitment, primary screen, imaging, U2OS cells, beta-arrestin-GFP redistribution (AID 1961); settings: measured here: cytotoxicity, cells analyzed, at 10 µM;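 further: U2OS osteosarcoma cells stably expressing GPR55 and beta-arrestin-GFP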;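 on activation: plate controls were DMSO negative control for no effect and LPI positive control for full effect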
[2] = molecular target: G-protein coupled receptor 55 (Homo sapiens) (UniProt Q9Y2T6); experiment: as above; settings: at 10 µM, stronger effect = higher value
Chain of G-protein coupled receptor 55 (Homo sapiens) (Q9Y2T6 whole entry, looked up): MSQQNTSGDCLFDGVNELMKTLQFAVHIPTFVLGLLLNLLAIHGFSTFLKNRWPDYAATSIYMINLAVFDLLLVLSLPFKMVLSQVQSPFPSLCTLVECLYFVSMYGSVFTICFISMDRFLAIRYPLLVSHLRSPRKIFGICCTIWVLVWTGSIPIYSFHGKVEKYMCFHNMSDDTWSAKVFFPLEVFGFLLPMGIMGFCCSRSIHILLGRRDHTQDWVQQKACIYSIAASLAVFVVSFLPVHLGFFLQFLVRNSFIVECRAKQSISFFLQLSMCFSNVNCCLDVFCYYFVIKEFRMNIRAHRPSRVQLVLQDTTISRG

Row | Structure (SMILES) | cell count [1] [cells] | activation [2]
1 | CN1/C(=C\C=C2C(=O)NC(=S)NC2=O)C(C)(C)c2ccccc21 | 268 | 57.7% (active)
2 | CN1/C(=C\C=C2C(=O)NC(=O)NC2=O)C(C)(C)c2ccccc21 | 294 | 0.4% (inactive)
3 | CC(=Nc1ccccc1N)c1c(O)n(C)c(=O)[nH]c1=O | 323 | 0.7% (inactive)
4 | N[C@@H](Cc1c[nH]c2ccccc12)c1nnc(SCc2ccc(Cl)cc2)o1 | 304 | 0.1% (inactive)
5 | CN1/C(=C\C=Nc2ccccc2)C(C)(C)c2ccccc21 | 360 | -0.1% (inactive)
